Results filed as inconclusive are left out. Entries that show only a call come without a potency. A number with no mark means an inactive call. Activity calls are given as the source filed them. Calls come from the whole dose curve.
The compounds below were run against Beta-2 adrenergic receptor (Homo sapiens) (UniProt P07550) (assay: Adrenergic beta2 receptor (ADRB2) small molecule antagonists, cell-based qHTS assay (AID 1963592; note: nearly all actives have a fitted effect of over 50% in size)). Conditions: CHO-ADRB2 cells, isoproterenol-stimulated cAMP HTRF ratio, 0.5 h; series mostly up to 92.4 µM.
Beta-2 adrenergic receptor (Homo sapiens), sequence (P07550 whole entry, looked up): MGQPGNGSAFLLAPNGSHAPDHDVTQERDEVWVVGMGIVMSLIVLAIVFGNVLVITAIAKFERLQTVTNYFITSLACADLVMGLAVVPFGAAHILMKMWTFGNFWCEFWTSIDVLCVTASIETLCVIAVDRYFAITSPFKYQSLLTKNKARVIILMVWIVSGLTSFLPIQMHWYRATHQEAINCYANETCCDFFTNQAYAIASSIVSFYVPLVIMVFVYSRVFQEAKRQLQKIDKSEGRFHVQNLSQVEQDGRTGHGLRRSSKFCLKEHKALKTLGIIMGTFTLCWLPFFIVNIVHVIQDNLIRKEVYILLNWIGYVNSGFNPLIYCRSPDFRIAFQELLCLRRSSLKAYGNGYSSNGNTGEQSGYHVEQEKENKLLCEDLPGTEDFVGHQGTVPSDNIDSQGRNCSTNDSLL
Source text: U.S. Tox21 Program National Center for Advancing Translational Sciences [NCATS] Division of Preclinical Innovation [DPI] U.S. Environmental Protection Agency [EPA] National Institutes of Environmental Health Sciences [NIEHS] National Toxicology Program [NTP] U.S. Food and Drug Administration [FDA] Tox21 Assay Overview: Beta adrenergic receptors (Beta-ARs) belong to the G-protein coupled receptor (GPCR) superfamily, includes three subtypes - beta1, beta2, and beta3. Beta1-AR is the predominant receptor subtype expressed in the heart, and beta2-AR is expressed in the kidney, lung, blood vessel and in the heart, and beta3 is found in the adipocytes. Beta1 and 2 ARs couple to Gs protein and elevate cyclic adenosine mono phosphate (cAMP), which activates protein kinase A and leads to the downstream signaling responsible for the physiological actions. Beta-AR agonists or antagonists are the most prescribed therapeutic agents for heart failure and asthma, and these were one of the first target receptors for the rational drug design. Tox21 10K compound library was screened using the cAMP-Gs dynamic assay (Cisbio Bioassays, Shelton, CT) to identify agonists/antagonists of the Gs-coupled human adrenergic, beta2 receptor (ADRB2) in the CHO-ADRB2 cell line (Codex BioSolutions, Inc. Gaithersburg, MD), which stably over-expresses ADRB2. The principle of cAMP-Gs dynamic assay is based on HTRF technology, which facilitates the fluorescence resonance energy transfer (FRET) between donor Europium cryptate and acceptor d2-labeled cAMP. The cAMP generated within cells competes with the red acceptor, d2-labled cAMP, for binding to the monoclonal anti-cAMP-cryptate (Europium donor). An increase in intracellular cAMP leads to the disruption of FRET signal, and the signal is inversely proportional to the cAMP concentration. Propranolol HCl (Sigma-Aldrich, St. Louis, MO) was used as a positive control in the screening.
Tox21 Assay Protocol Summary: CHO-ADRB2 cells were dispensed at 1,000/well in 4uL assay medium into white/solid 1536-well plates (Greiner Bio-One North America Inc., Monroe, NC) using a Multidrop Combi dispenser (ThermoFisher Scientific, Waltham, MA). The assay plates were incubated at 37C and 5% CO2 for an overnight (18-20hr). Then positive control and test compounds dissolved in DMSO were transferred to the assay plates at 23nL using a Pintool station (Wako, San Diego, CA). Following the compound and positive control transfer, 1uL agonist-stimulation mix containing 1nM Isoproterenol HCl, 100uM IBMX and 25uM Ro-20-1724 was added to each well of the assay plates using BioRAPTR Flying Reagent Dispenser (FRD, Beckman Coulter, Brea, CA). The assay plates were incubated at room temperature for 0.5hr. Then 2.5ul each d2-labled cAMP and anti-cAMP-cryptate solutions were added separately to each well of the assay plates using an FRD and the assay plates were incubated at room temperature for 1hr. The fluorescence signal was measured at two different wavelengths (665nm and 615nm) using an Envision plate reader (Perkin Elmer, Shelton, CT). Data were expressed as the ratio of 665 nm/615 nm.
Potency is the fitted concentration of half-maximal effect.

Row | SMILES | Potency | activity change, negative = inhibition
1 | CC(C)OCC1CO1 (stereo not given) | inactive | –
2 | O=S(=O)(c1ccccc1)c1ccc(Cl)cc1 | inactive | –
3 | C[C@@H](CN1CC(=O)NC(=O)C1)N1CC(=O)NC(=O)C1 | inactive | –
4 | CCC(Cc1ccccc1)(C(=O)c1ccc(N2CCOCC2)cc1)N(C)C (stereo not given) | inactive | –
5 | COc1cc2c(cc1OC)CN(C(=O)[C@H](C)N[C@@H](CCc1ccccc1)C(=O)O)[C@H](C(=O)O)C2 | inactive | –
6 | COS(=O)(=O)C(F)(F)F | inactive | –
7 | O=C1CCCCCCCCCCCCCC1 | inactive | –
8 | CCC1(C)C(=O)N(Cl)C(=O)N1Cl (stereo not given) | inactive | –
9 | COc1ccc(-c2coc3cc(O)ccc3c2=O)cc1 | inactive | –
10 | O=C(O)C1CCC1 | inactive | –
11 | CCc1nn(C2CCCCC2)c2cc(C3(C#N)CCC(C(=O)O)CC3)ccc12 (stereo not given) | inactive | –
12 | CCCCCC(=O)OCC | inactive | –
13 | O=NN(CCCl)C(=O)NCCCl | inactive | –
14 | CC(C)(C)C(=O)CC(=O)C(C)(C)C | inactive | –
15 | CC=C(Cl)Cl | inactive | –
16 | CCOc1cc([N+](=O)[O-])c(OCC)cc1N1CCOCC1 | inactive | –
17 | NC[C@H]1O[C@H](O[C@H]2[C@H](O[C@@H]3O[C@H](CO)[C@@H](O)[C@H]3O)C(O)[C@H](N)C[C@@H]2N)[C@H](N)[C@@H](O)[C@@H]1O (stereo not given in full) | – | 7.44% [at 8.39 µM]
18 | Cc1nc(-c2ccc(Cl)cc2)oc1COC(C)(C)C(=O)O | inactive | –
19 | CN(C)CCC[C@@]1(c2ccc(F)cc2)OCc2cc(C#N)ccc21 | inactive | –
20 | COC(=O)CCCCCCCCC(=O)OC | inactive | –

Row | SMILES | Potency | activity change, negative = inhibition
21 | O=C1NCN(c2ccccc2)C12CCN(CCCC(c1ccc(F)cc1)c1ccc(F)cc1)CC2 | 23.7 µM (active) | –
22 | CC(C)(C)NCCNC(C)(C)C | inactive | –
23 | N#CSCC(=O)O | inactive | –
24 | C=CC(=O)OCC[N+](C)(C)C | inactive | –
25 | CCOC(=O)C(O)c1ccccc1 (stereo not given) | inactive | –
26 | CCc1cc(S(=O)(=O)O)c2cc(C(C)C)cccc1-2 | inactive | –
27 | CCCCCCCCCCCC[N+](C)(C)CC(=O)[O-] | inactive | –
28 | C1OCOCO1 | inactive | –
29 | Cc1ccnc(NS(=O)(=O)c2ccc(N)cc2)n1 | inactive | –
30 | O=C(O)CCCC[P+](c1ccccc1)(c1ccccc1)c1ccccc1 | inactive | –
31 | CCN(CC)CCc1nc(-c2ccccc2)no1 | inactive | –
32 | Nc1ccc(S(=O)(=O)Nc2ccccc2)cc1 | inactive | –
33 | FC1(F)C(F)(F)C(F)(F)C2(F)C(F)(C1(F)F)C(F)(F)C(F)(F)C1(F)C(F)(F)C(F)(F)C(F)(F)C(F)(F)C12F (stereo not given) | inactive | –
34 | CCCCCCCCCCCCCC(=O)OCC(O)CO (stereo not given) | inactive | –
35 | COc1ccc2nc(SCc3ncc(C)c(OC)c3C)[nH]c2c1 | inactive | –
36 | O=C(c1ccccc1)c1ccc(Cl)cc1 | inactive | –
37 | CN1CCOC(c2ccccc2)c2ccccc2C1 (stereo not given) | inactive | –
38 | CCCN(CCC)C(=O)C(CCC(=O)OCCCN1CCN(CCOC(=O)Cc2c(C)n(C(=O)c3ccc(Cl)cc3)c3ccc(OC)cc23)CC1)NC(=O)c1ccccc1 (stereo not given) | inactive | –
39 | O=C1CC2(CCCC2)CC(=O)N1CCNCC1COc2ccccc2O1 (stereo not given) | inactive | –
40 | CCc1cccc(C)c1N(C(=O)C(=O)O)C(C)COC (stereo not given) | inactive | –

Reference: PubChem BioAssay (Tox21)
